Test results: the supplement of paper PMC11732987, “Enantioselective OTUD7B fragment discovery through chemoproteomics screening and high-throughput optimisation” (Communications Chemistry, 2025)

Columns and labels:
Test in all cases: log2 ratio of Biotin-Ahx-Ub-VS probe labelling (fragment/DMSO); higher = less target engagement (more negative = stronger competition), active = hit call of the paper (q ≤ 0.05, log2 ratio ≤ -1)
Conditions in all cases: compound concentration: 200 uM; treatment time: 3 h
USP34 = USP34 (UniProt Q70CQ2)
Chain of USP34 (Q70CQ2 whole entry, the tested form may be a part): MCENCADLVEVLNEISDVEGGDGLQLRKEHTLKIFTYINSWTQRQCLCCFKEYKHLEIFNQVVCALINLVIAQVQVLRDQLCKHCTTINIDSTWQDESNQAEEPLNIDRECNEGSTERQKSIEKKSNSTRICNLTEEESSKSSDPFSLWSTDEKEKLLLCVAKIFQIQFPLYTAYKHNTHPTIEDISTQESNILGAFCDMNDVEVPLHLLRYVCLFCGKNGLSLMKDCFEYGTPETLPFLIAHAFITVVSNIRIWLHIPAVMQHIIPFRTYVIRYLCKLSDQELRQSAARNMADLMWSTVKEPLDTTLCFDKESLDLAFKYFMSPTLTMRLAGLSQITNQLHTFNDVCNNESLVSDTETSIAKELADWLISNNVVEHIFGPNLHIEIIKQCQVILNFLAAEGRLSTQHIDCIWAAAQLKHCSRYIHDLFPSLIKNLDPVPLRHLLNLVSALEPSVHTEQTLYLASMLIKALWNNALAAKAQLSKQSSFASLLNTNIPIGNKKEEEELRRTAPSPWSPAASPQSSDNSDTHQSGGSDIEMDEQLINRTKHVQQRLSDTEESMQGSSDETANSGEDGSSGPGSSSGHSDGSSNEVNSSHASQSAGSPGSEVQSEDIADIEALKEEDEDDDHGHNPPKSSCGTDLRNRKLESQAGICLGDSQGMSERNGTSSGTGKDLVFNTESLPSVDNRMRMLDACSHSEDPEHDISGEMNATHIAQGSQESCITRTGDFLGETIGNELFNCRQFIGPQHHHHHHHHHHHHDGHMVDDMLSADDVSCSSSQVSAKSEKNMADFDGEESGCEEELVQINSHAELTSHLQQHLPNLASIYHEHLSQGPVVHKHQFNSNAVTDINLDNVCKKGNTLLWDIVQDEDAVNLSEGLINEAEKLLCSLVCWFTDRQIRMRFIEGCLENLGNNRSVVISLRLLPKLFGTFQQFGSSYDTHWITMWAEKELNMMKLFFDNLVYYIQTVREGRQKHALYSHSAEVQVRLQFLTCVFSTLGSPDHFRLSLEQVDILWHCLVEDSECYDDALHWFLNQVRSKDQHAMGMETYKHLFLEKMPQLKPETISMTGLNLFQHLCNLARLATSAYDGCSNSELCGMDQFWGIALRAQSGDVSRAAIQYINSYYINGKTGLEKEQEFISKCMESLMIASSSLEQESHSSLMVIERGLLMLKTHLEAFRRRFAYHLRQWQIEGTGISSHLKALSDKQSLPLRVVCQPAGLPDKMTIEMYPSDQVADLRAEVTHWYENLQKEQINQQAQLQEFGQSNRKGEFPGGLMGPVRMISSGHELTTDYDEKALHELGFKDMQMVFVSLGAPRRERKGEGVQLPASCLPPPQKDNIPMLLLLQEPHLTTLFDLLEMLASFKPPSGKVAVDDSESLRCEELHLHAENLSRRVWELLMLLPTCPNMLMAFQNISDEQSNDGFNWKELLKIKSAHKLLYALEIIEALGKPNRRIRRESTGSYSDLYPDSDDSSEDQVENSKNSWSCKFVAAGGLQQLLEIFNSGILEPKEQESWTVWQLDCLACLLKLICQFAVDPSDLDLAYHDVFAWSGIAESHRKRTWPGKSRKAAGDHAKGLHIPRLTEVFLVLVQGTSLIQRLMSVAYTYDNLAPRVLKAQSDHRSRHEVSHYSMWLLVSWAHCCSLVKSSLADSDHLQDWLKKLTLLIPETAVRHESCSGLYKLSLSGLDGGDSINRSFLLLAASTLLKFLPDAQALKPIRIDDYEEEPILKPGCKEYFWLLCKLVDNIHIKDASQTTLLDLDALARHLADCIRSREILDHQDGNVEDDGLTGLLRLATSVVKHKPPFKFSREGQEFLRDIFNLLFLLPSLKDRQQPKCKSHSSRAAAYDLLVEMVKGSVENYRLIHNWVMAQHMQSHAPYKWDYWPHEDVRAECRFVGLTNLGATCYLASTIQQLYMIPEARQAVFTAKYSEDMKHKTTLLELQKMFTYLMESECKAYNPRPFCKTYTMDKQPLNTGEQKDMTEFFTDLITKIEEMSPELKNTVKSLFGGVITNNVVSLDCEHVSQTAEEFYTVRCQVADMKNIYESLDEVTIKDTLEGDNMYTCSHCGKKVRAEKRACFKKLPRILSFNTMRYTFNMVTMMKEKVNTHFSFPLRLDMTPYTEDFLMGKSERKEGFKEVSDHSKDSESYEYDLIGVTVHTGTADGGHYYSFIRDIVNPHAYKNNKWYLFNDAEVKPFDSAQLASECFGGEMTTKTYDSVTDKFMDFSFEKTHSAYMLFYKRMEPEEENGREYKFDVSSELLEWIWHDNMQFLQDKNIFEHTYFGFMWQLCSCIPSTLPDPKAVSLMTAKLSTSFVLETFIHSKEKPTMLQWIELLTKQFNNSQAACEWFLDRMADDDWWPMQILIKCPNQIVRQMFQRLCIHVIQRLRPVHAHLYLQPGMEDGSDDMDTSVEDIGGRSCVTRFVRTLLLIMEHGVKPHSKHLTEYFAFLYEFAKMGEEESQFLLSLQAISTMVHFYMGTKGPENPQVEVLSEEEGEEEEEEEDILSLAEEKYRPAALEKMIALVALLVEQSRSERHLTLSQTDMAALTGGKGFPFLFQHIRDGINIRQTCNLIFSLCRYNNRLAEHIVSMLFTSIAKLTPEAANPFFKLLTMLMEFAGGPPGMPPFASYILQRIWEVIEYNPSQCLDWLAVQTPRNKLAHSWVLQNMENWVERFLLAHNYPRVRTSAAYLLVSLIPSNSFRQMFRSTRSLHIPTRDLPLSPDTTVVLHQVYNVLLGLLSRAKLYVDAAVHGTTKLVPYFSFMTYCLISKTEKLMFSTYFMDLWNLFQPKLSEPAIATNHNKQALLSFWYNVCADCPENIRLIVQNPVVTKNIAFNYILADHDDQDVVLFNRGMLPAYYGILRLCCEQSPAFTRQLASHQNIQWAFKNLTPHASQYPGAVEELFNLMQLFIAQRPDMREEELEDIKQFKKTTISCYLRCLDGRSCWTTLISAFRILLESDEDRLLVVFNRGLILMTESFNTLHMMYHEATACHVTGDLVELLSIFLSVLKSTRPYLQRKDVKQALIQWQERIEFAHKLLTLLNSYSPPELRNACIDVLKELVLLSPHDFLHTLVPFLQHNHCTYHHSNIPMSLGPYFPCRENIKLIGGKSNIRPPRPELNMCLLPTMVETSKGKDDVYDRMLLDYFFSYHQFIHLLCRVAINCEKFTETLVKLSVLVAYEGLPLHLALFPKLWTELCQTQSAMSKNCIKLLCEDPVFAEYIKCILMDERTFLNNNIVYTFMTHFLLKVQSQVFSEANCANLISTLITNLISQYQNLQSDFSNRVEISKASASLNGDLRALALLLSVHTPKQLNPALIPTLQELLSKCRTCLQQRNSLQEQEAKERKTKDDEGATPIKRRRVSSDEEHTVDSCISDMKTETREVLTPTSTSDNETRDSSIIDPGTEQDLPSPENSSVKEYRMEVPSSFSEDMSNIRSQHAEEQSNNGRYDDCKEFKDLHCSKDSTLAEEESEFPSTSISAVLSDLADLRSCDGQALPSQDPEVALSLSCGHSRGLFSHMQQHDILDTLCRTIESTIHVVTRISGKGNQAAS
Summary of the method: (§1)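 Triplicate samples of HEK293T lysate, 495 µg each, received fragment at 200 µM or vehicle for 3 h, followed by Biotin-Ahx-Ub-VS (0.5 µM final) for 1 h. After NeutrAvidin enrichment of labelled DUBs and LysC/trypsin digestion, peptides were run by diaPASEF LC-MS/MS. The values are average log2 fragment/vehicle ratios from global-median-normalised Spectronaut label-free quantities, tested by unpaired t-test on proteins having ≥2 unique peptides.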

USP36 = biological target: T1, USP36 (UniProt Q9P275)
T1 sequence (whole entry): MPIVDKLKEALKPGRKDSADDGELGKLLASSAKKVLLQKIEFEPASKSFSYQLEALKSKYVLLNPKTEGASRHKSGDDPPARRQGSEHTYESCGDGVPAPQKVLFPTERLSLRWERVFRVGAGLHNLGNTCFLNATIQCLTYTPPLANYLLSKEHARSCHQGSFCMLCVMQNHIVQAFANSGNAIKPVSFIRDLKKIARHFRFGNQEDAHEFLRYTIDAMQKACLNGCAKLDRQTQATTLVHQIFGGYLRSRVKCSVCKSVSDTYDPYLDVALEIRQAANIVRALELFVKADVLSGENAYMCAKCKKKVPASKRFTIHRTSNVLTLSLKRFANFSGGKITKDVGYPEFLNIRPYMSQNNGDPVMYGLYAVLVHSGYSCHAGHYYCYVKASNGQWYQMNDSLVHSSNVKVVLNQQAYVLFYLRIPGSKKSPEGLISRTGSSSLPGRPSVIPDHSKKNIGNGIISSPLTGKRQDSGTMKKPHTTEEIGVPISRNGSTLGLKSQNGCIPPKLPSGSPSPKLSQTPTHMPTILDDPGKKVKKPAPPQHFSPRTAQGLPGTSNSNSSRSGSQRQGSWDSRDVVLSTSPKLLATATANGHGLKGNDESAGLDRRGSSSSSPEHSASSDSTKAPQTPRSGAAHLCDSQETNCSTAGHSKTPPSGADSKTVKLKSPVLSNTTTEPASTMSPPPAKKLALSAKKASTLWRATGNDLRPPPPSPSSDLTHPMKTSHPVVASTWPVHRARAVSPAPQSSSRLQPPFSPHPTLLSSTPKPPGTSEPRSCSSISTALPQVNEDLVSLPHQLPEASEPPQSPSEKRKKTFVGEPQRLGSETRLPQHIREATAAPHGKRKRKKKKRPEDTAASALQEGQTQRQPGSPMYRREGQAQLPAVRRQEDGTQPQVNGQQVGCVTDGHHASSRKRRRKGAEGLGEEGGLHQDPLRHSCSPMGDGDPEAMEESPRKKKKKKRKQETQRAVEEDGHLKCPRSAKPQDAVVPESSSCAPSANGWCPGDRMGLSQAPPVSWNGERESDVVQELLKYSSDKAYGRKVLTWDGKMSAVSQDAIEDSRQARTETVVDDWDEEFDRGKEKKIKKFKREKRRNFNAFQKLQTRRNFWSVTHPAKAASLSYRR
Summary of the method: as §1

USP38 = biological target: T2, USP38 (UniProt Q8NB14)
T2 sequence (whole entry): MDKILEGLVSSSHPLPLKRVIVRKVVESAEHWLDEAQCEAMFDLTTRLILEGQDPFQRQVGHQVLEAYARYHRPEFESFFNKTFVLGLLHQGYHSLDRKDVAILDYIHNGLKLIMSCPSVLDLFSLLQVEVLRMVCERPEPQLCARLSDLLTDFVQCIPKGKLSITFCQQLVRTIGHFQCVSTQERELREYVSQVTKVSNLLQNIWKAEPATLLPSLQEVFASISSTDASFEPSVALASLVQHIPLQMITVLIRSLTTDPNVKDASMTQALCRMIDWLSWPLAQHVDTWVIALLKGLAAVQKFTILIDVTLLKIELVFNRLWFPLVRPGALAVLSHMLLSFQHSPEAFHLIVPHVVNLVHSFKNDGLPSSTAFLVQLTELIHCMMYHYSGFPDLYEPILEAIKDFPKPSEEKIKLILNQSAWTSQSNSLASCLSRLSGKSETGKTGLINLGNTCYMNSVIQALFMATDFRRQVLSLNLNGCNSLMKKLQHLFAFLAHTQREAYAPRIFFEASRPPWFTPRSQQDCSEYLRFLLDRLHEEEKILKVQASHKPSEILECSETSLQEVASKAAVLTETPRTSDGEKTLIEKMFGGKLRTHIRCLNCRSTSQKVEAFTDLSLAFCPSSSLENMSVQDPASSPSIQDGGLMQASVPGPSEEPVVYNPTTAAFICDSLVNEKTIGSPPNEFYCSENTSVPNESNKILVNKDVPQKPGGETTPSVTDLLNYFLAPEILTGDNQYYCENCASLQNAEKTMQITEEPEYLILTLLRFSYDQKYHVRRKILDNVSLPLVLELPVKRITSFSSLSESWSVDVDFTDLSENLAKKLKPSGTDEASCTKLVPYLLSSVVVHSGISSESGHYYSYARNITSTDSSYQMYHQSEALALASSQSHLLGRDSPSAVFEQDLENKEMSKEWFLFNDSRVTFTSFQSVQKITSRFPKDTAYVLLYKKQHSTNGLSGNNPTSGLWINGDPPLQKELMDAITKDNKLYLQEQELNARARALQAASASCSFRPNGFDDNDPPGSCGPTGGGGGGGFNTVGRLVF
Summary of the method: as §1

USP39 = biological target: T3, USP39 (UniProt Q53GS9)
T3 sequence (whole entry): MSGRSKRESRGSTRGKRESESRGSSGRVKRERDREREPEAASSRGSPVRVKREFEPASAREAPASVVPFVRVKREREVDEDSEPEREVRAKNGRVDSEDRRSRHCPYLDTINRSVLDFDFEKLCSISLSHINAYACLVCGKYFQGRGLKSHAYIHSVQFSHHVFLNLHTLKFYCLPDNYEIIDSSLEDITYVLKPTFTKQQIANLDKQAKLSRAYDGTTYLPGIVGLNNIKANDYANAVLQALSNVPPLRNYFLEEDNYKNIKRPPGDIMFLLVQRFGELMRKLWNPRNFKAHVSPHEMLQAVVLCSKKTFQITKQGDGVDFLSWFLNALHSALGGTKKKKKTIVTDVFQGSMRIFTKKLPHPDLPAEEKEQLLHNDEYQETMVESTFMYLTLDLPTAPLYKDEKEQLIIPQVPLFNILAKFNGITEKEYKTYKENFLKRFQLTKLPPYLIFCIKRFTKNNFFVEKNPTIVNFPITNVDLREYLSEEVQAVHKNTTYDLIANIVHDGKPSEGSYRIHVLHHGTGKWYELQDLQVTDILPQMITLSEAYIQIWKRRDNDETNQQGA
Summary of the method: as §1

USP4 = biological target: T4, USP4 (UniProt Q13107)
T4 sequence (whole entry): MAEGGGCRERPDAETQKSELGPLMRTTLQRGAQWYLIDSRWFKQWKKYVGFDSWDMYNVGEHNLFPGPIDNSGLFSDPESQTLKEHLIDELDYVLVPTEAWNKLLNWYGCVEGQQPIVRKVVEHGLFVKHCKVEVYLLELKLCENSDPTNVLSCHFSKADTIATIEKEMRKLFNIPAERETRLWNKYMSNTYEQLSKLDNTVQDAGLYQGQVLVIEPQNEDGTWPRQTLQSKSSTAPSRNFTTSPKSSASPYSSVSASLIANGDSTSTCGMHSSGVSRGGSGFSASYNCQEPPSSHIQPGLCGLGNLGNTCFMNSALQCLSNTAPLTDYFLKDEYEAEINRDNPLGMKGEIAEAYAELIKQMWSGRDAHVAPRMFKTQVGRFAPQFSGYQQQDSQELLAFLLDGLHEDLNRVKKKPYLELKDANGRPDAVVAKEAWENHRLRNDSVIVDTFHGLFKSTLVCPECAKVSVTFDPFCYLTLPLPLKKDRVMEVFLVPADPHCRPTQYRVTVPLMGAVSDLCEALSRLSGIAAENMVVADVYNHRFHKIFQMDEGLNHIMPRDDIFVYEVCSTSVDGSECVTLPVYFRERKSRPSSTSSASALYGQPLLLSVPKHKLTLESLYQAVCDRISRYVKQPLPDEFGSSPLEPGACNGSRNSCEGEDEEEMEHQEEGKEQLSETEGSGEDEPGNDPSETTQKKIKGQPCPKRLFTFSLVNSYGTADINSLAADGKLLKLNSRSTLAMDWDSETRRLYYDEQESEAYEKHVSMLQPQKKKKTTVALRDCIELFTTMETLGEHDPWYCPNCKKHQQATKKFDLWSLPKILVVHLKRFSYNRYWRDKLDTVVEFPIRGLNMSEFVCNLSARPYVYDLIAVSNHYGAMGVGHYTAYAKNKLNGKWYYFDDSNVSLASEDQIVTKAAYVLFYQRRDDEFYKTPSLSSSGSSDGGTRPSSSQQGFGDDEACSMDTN
Summary of the method: as §1

Measured: log2 ratio of Biotin-Ahx-Ub-VS probe labelling

O=C(CCl)N1CCC[C@@H]1c1ccon1
inactive: USP34 -0.0339 | USP36 -0.122 | USP38 -0.189 | USP39 0.0959 | USP4 -0.394
